This note sets out measurements from PubChem BioAssay (EPA / NIEHS).

In general, AC50 refers to the midpoint of the concentration-response curve, whichever way the signal moves.

Active and inactive are the calls of the source. Rule for the calls: active = hit-call score of the fitted dose curve at least 0.9, where 1 is the maximum; inactive = score below 0.9.

Read-out in assay [1]: urokinase plasminogen activator (uPA), PLAU (gene 5328)
Put plainly: BSK_KF3CT_uPA: BioMAP Diversity Plus: KF3CT Assay for urokinase plasminogen activator (uPA) Biomarker Activity (AID 2283075). The settings on record: primary human keratinocytes with fibroblasts; actives raise or lower the signal. The method, boiled down: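 ELISA readout of uPA, analyzed for signal gain or loss relative to DMSO, from a human primary keratinocyte–foreskin fibroblast co-culture measured 24 h after chemical treatment.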

Read-out in assay [2]: CD40, CD40 (gene 958)
Put plainly: BSK_LPS_CD40: BioMAP Diversity Plus: LPS Assay for CD40 Biomarker Activity (AID 2283076). The settings on record: primary human HUVEC with PBMC; actives raise or lower the signal. The method, boiled down: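 Primary human umbilical vein endothelial cells co-cultured with peripheral blood mononuclear cells, LPS-stimulated, were dosed with chemical and read 24 h later. CD40 levels were measured by ELISA and fitted bidirectionally against DMSO as negative control and baseline.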

Read-out in assay [3]: E-selectin (Homo sapiens) (UniProt P16581)
Put plainly: BSK_LPS_Eselectin: BioMAP Diversity Plus: LPS Assay for Eselectin Biomarker Activity (AID 2283077). The settings on record: primary human HUVEC with PBMC; actives raise or lower the signal. A digest of the protocol:
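Human umbilical vein endothelial cells co-cultured with peripheral blood mononuclear cells under LPS stimulation; E-selectin measured by ELISA 24 h after chemical dosing. Activity fitted bidirectionally against DMSO as negative control and baseline.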

Read-out in assay [4]: Interleukin-8 (IL8), CXCL8 (gene 3576)
Kind of assay: BSK_LPS_IL8: BioMAP Diversity Plus: LPS Assay for Interleukin-8 (IL8) Biomarker Activity (AID 2283078). The settings on record: primary human HUVEC with PBMC; actives raise or lower the signal. A digest of the protocol: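 Human umbilical vein endothelial cells co-cultured with PBMC were stimulated with LPS; IL-8 levels were measured by ELISA 24 h after chemical dosing. Activity was fitted bidirectionally against DMSO as negative control and baseline.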

Assay [5] is described as follows: BSK_LPS_SRB: Viability Assessment in the BioMAP Diversity Plus: LPS Assay (AID 2283079).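 Note: total protein by sulforhodamine B absorbance as a cytotoxicity measure; measured one day after compound addition; fitted in both directions against DMSO so loss or gain of signal counts.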 As to conditions: primary human HUVEC with PBMC. A digest of the protocol:
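Human umbilical vein endothelial cells co-cultured with PBMC (LPS system) were dosed for 24 h. Total protein was stained with 0.1% sulforhodamine B after 10% TCA fixation, read at 560 nm, and fitted bidirectionally against DMSO baseline.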

Read-out in assay [6]: Interleukin-1 alpha (IL1a), IL1A (gene 3552)
Put plainly: BSK_LPS_IL1a: BioMAP Diversity Plus: LPS Assay for Interleukin-1 alpha (IL1a) Biomarker Activity (AID 2283080). The settings on record: primary human HUVEC with PBMC; actives raise or lower the signal. A digest of the protocol:
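Human umbilical vein endothelial cells co-cultured with peripheral blood mononuclear cells were LPS-stimulated and exposed to test chemicals for 24 h. IL-1 alpha was quantified by ELISA, with bidirectional curve fitting against DMSO as the negative control and baseline.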

Read-out in assay [7]: Monocyte Chemoattractant Protein-1 (MCP1), CCL2 (gene 6347)
Put plainly: BSK_LPS_MCP1: BioMAP Diversity Plus: LPS Assay for Monocyte Chemoattractant Protein-1 (MCP1) Biomarker Activity (AID 2283081). As to conditions: primary human HUVEC with PBMC; actives raise or lower the signal. The method, boiled down: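 HUVEC plus PBMC co-culture (human primary cells, LPS system) exposed to test chemical for 24 h; MCP-1 measured by ELISA. Bidirectional curve fitting against DMSO baseline; parallel SRB total-protein staining flags overt cytotoxicity.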

A short description of assay [8]: BSK_LPS_PGE2: BioMAP Diversity Plus: LPS Assay for Prostaglandin E2 (PGE2) Biomarker Activity (AID 2283082). The settings on record: primary human HUVEC with PBMC; actives raise or lower the signal. The method, boiled down: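 LPS-activated HUVEC/PBMC co-culture; cmpd dosed, 24 h; PGE2 by ELISA; bidirectional fit vs DMSO; SRB (0.1%, TCA-fixed, 560 nm) in parallel plates for overt cytotox.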

Read-out in assay [9]: Macrophage colony-stimulating factor (MCSF), CSF1 (gene 1435)
Kind of assay: BSK_LPS_MCSF: BioMAP Diversity Plus: LPS Assay for Macrophage colony-stimulating factor (MCSF) Biomarker Activity (AID 2283083). As to conditions: primary human HUVEC with PBMC; actives raise or lower the signal. A digest of the protocol: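 Human umbilical vein endothelial cells co-cultured with peripheral blood mononuclear cells were exposed to compound for 24 h. M-CSF levels were measured by ELISA, and bidirectional curve fitting used DMSO as the negative control and baseline.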

Read-out in assay [10]: Tissue Factor, F3 (gene 2152)
Kind of assay: BSK_LPS_TissueFactor: BioMAP Diversity Plus: LPS Assay for Tissue Factor Biomarker Activity (AID 2283084). As to conditions: primary human HUVEC with PBMC; actives raise or lower the signal. A digest of the protocol: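 Human umbilical vein endothelial cells co-cultured with peripheral blood mononuclear cells were dosed and stimulated with LPS. Cell-surface CD142 was quantified by ELISA at 24 h. Activity was fitted bidirectionally against DMSO baseline.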

Read-out in assay [11]: Tumor necrosis factor (Homo sapiens) (UniProt P01375)
Put plainly: BSK_LPS_TNFa: BioMAP Diversity Plus: LPS Assay for Tumour Necrosis Factor alpha (TNFa) Biomarker Activity (AID 2283085). The settings on record: primary human HUVEC with PBMC; actives raise or lower the signal. A digest of the protocol:
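Read-out is ELISA of TNFa in primary human endothelial cell–PBMC co-cultures at 24 h after compound. Activity in either direction was fitted against DMSO.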

Read-out in assay [12]: Vascular cell adhesion molecule 1 (VCAM1), VCAM1 (gene 7412)
Kind of assay: BSK_LPS_VCAM1: BioMAP Diversity Plus: LPS Assay for Vascular cell adhesion molecule 1 (VCAM1) Biomarker Activity (AID 2283086). The settings on record: primary human HUVEC with PBMC; actives raise or lower the signal. The method, boiled down: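 HUVEC + PBMC co-culture, LPS system; compound 24 h; VCAM-1 by ELISA; bidirectional fit vs DMSO control; parallel SRB (0.1%, TCA-fixed, 560 nm) for cytotoxicity.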

Read-out in assay [13]: CD38, CD38 (gene 952)
Put plainly: BSK_SAg_CD38: BioMAP Diversity Plus: SAg Assay for CD38 Biomarker Activity (AID 2283087). As to conditions: primary human HUVEC with PBMC; actives raise or lower the signal. A digest of the protocol:
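Human HUVEC plus PBMC co-culture stimulated with superantigen; CD38 measured by ELISA 24 h after chemical dosing. Fluorescence read-out, bidirectional fit against DMSO; cytotoxicity tracked in parallel by SRB and Alamar Blue.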

Read-out in assay [14]: CD40, CD40 (gene 958)
Put plainly: BSK_SAg_CD40: BioMAP Diversity Plus: SAg Assay for CD40 Biomarker Activity (AID 2283088). The settings on record: primary human HUVEC with PBMC; actives raise or lower the signal. The method, boiled down: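 Human umbilical vein endothelial cells co-cultured with PBMC; CD40 levels measured by ELISA with fluorescence read-out 24 h after chemical dosing. Gain or loss of signal fitted bidirectionally against DMSO baseline.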

Read-out in assay [15]: CD69, CD69 (gene 969)
Put plainly: BSK_SAg_CD69: BioMAP Diversity Plus: SAg Assay for CD69 Biomarker Activity (AID 2283089). As to conditions: primary human HUVEC with PBMC; actives raise or lower the signal. A digest of the protocol:
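Endothelial/PBMC co-culture; chemical added; 24 h incubation; CD69 ELISA with fluorescence detection; bidirectional fit vs DMSO.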

Read-out in assay [16]: Monocyte Chemoattractant Protein-1 (MCP1), CCL2 (gene 6347)
Kind of assay: BSK_SAg_MCP1: BioMAP Diversity Plus: SAg Assay for Monocyte Chemoattractant Protein-1 (MCP1) Biomarker Activity (AID 2283090). The settings on record: primary human HUVEC with PBMC; actives raise or lower the signal. The method, boiled down: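 MCP-1 levels in the endothelial–PBMC SAg co-culture were quantified by ELISA at 24 h post-dosing; both increases and decreases versus DMSO scored. Cytotoxicity monitored by SRB total protein in parallel cultures.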

Read-out in assay [17]: E-selectin (Homo sapiens) (UniProt P16581)
Put plainly: BSK_SAg_Eselectin: BioMAP Diversity Plus: SAg Assay for Eselectin Biomarker Activity (AID 2283091). As to conditions: primary human HUVEC with PBMC; actives raise or lower the signal. A digest of the protocol:
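HUVEC co-cultured with PBMC, compound dosed then read at 24 h; E-selectin measured by ELISA. Activity fitted bidirectionally against DMSO as negative control and baseline.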

Read-out in assay [18]: Monokine induced gamma interferon (MIG), CXCL9 (gene 4283)
Kind of assay: BSK_SAg_MIG: BioMAP Diversity Plus: SAg Assay for Monokine induced gamma interferon (MIG) Biomarker Activity (AID 2283092). The settings on record: primary human HUVEC with PBMC; actives raise or lower the signal. A digest of the protocol:
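Measures CXCL9 protein by ELISA in a human vascular primary-cell co-culture (umbilical vein endothelium with PBMC) 24 h after chemical addition. Activity is scored up or down from the DMSO control.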

A short description of assay [19]: BSK_SAg_PBMCCytotoxicity: PBMC Cytotoxicity Assessment in the BioMAP Diversity Plus: SAg Assay (AID 2283093).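 For AC50: PBMC superantigen activated with SEB plus TSST-1 one hour after compound addition.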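 Note: PBMC viability measured as Alamar Blue reduction fluorescence at 546/580 nm; fitted both ways against DMSO so a hit may be loss or gain of signal.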 The settings on record: primary human HUVEC with PBMC. The method, boiled down:
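Compound added to 75,000 PBMC/well for 1 h; SEB and TSST-1 then added at 20 ng/mL final each; 90 h incubation; Alamar Blue 6 h; read 546/580 nm ex/em. Activity fitted bidirectionally relative to DMSO baseline.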

Read-out in assay [20]: Interleukin-8 (IL8), CXCL8 (gene 3576)
Kind of assay: BSK_SAg_IL8: BioMAP Diversity Plus: SAg Assay for Interleukin-8 (IL8) Biomarker Activity (AID 2283094). The settings on record: primary human HUVEC with PBMC; actives raise or lower the signal. The method, boiled down:
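ELISA read-out of IL-8 in a primary human vascular co-culture (umbilical vein endothelium plus PBMC), taken 24 h after compound addition. Values derive from bidirectional fits against DMSO negative controls.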

Sequence of Tumor necrosis factor (Homo sapiens) (P01375 whole entry, looked up): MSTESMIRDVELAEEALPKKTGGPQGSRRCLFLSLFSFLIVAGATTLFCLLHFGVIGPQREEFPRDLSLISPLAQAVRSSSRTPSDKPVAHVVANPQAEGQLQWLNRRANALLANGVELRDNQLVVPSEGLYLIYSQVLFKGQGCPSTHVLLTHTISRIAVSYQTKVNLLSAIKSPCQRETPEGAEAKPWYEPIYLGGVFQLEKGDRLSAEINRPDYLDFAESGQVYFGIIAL
Sequence of E-selectin (Homo sapiens) (P16581 whole entry, looked up): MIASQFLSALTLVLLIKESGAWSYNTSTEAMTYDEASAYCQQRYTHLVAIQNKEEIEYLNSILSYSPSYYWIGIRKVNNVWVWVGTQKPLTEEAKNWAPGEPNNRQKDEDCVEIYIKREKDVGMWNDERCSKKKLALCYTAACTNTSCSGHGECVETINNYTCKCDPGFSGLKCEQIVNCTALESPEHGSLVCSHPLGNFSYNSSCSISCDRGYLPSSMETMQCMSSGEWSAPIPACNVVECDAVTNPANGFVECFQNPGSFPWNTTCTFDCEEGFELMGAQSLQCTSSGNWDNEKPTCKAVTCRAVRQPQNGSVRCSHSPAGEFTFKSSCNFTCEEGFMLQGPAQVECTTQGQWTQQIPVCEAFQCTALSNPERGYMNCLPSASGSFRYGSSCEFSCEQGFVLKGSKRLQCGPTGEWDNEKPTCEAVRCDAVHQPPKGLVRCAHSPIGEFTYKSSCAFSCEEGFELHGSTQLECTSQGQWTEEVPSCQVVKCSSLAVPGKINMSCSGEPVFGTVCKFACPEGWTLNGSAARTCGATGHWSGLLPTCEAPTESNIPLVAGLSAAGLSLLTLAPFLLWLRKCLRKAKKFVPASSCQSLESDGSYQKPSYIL

`Cn1cnc2c1c(=O)[nH]c(=O)n2C`: the outcome in [1], in assay [2], in [3], in assay [4], in assay [5] and in assay [6] was inactive. Further, the outcome in assay [7], in [8], in [9], in [10], in [11] and in assay [12] was inactive. For the same compound, the outcome in assay [13], in assay [14], in [15], in [16], in [17] and in assay [18] was inactive. Moreover, the result in assay [19] and in [20] was inactive.
Take `CCCCCCCCCCCCCCOS(=O)(=O)O`: the AC50 is 9.42 µM (active) in [1], 20 µM (active) in [13] and 34.2 µM (active) in assay [19]. For the same compound, the outcome in assay [2], in assay [3], in [4], in assay [5], in assay [6] and in assay [7] was inactive. In addition, the result in [8], in assay [9], in [10], in assay [11], in assay [12] and in assay [14] was inactive. Further, the result in assay [15], in assay [16], in assay [17], in assay [18] and in assay [20] was inactive.
With `CCCC(=O)O`, the result in assay [1], in assay [2], in assay [3], in assay [4], in [5] and in assay [6] was inactive. In addition, the outcome in [7], in [8], in assay [9], in assay [10], in assay [11] and in [12] was inactive. The result in assay [13], in assay [14], in [15], in [16], in assay [17] and in assay [18] was inactive. Moreover, in [20], the outcome was inactive.
